The record followed here is PubChem BioAssay (NCATS).

Inconclusive results are not listed. The source made the active and inactive calls. Calls follow the shape of the dose curve; as a rule, active = well fitted cell-killing curve with a large enough effect; inconclusive = small, poorly fitted or top-dose-only effect, or effect the other way; inactive = no such curve, though single readings can be large or run the other way.
Potency is read from the fitted curve at half-maximal effect.

This assay in a line: Quantitative High-Throughput drug screen in 47 multiple myeloma cell lines against the NCATS MIPE library collection: Karpas25_ECACC cell viability assay (AID 1918968; also: nearly all actives have a fitted effect of over 35% in size). The note with it: Karpas25 myeloma viability, CellTiter-Glo ATP, 48 h; series mostly up to 45.8 µM. Put shortly:
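Relative luminescence from CellTiter-Glo served as the viability signal, referenced to DMSO-treated (100%) and cell-free medium (0%) controls. Treatment lasted 48 hours at 37C with 500 cells per well.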
Consider `O=C(Nc1ncc(-c2cc(C(F)F)nn2-c2c(Cl)cccc2Cl)s1)C1CC1`, for which the Potency is 0.662 µM (active).

In the case of `Cc1[nH]nc2ccc(-c3cncc(OC[C@@H](N)Cc4ccccc4)c3)cc12`, the Potency is 2.96 µM (active).

On to `Nc1ncnc2c1c(-c1cccc(OCc3ccccc3)c1)cn2C1CC(CN2CCCC2)C1` (stereo not drawn), for which the Potency is 0.148 µM (active).

With `COc1cc(C)c(Sc2cnc(NC(=O)c3ccc(CNC(C)C(C)C)cc3)s2)cc1C(=O)N1CCN(C(C)=O)CC1` (stereo not drawn), the Potency is 4.69 µM (active).

For `COc1cc2c(Oc3ccc(-c4cnc(Nc5ccc(F)cc5)n(C)c4=O)cc3F)ccnc2cc1OCCCN1CCOCC1`, the Potency is 1.87 µM (active).

As for `C[C@@H]1COC(Nc2ccc3ncnc(Nc4ccc(OCc5nccs5)c(Cl)c4)c3c2)=N1`, the Potency is 2.64 µM (active).

Turning to `COc1cc2c(NC3CCN(C(C)C)CC3)nc(C3CCCCC3)nc2cc1OCCCN1CCCC1`, the Potency was 7.43 µM (active).

For the compound `Cc1cc(C(=O)N2CCN(c3cccc(Cl)c3)CC2)n(-c2ccccc2)n1`, the Potency is 1.32 µM (active).

For the compound `O=C(Cc1ccc(-c2ccc(OCCN3CCOCC3)cc2)cn1)NCc1ccccc1`, the Potency was 0.0418 µM (active).

`Cn1cc(-c2[nH]c3cc(NC(=O)[C@H](N)C4CCCCC4)cc4c3c2C=NNC4=O)cn1`: the Potency was 0.935 µM (active).

Consider `CNC(=O)c1ccccc1Nc1nc(Nc2ccc(N3CCOCC3)cc2OC)ncc1Cl`, for which the Potency was 0.209 µM (active).

`CC(C)c1ccccc1Cc1cc(C(=O)Nc2ccc(S(=O)(=O)c3ccccc3C(C)(C)C)cc2)c(O)c(O)c1O`: the Potency was 3.72 µM (active).

On to `Nc1ccn([C@@H]2O[C@H](CO)[C@H](O)C2(F)F)c(=O)n1`, for which the Potency was 3.72 µM (active).

For `O=C(CCCCCCC(=O)Nc1ccc([C@H]2O[C@@H](CSc3nc(-c4ccccc4)c(-c4ccccc4)o3)C[C@@H](c3ccc(CO)cc3)O2)cc1)NO`, the Potency was 9.35 µM (active).

For `CCS(=O)(=O)c1cccc(-c2cc(C(=O)NC3CCN(C)CC3)c(C)c3[nH]c4ncc(C)cc4c23)c1`, the Potency is 1.18 µM (active).

Consider `COc1cc2ncnc(Nc3ccc(F)c(Cl)c3)c2cc1NC(=O)C=CCN1CCCCC1`, for which the Potency was 2.96 µM (active).

Take `C#Cc1cccc(Nc2ncnc3cc(OC)c(OCCCCCCC(=O)NO)cc23)c1`: the Potency is 0.0526 µM (active).

Regarding `CC=C1NC(=O)[C@H]2CSSCCC=C[C@H](CC(=O)N[C@H](C(C)C)C(=O)N2)OC(=O)[C@H](C(C)C)NC1=O`, the Potency is 0.0148 µM (active).

With `O=c1[nH]nc(Sc2ncc([N+](=O)[O-])s2)n1-c1ccc2c(c1)OCCO2`, the Potency is 1.32 µM (active).

Regarding `CC[C@@]1(O)C(=O)OCc2c1cc1n(c2=O)Cc2cc3cc(O)ccc3nc2-1`, the Potency was 0.209 µM (active).

Take `COc1ccc(-c2cc3c(C)nc(N)nc3n(C3CCC(OCCO)CC3)c2=O)cn1` (stereo not drawn): the Potency was 0.0264 µM (active).

For `OCc1ccc(-c2ccc(-c3ccc(CO)s3)o2)s1`, the Potency was 3.72 µM (active).

In the case of `CN1CCN(c2cc(C(=O)Nc3ccc4c(c3)-c3c(c(C(N)=O)nn3-c3ccc(F)cc3)CC4)c(Cl)cn2)CC1`, the Potency was 2.35 µM (active).

In the case of `Cc1cnc(Nc2ccc(F)cc2Cl)nc1-c1c[nH]c(C(=O)N[C@H](CO)c2cccc(Cl)c2)c1`, the Potency was 14.8 µM (active).

Consider `COc1ccc(CC2c3cc(OC)c(OC)cc3CC[N+]2(C)CCC(=O)OCCCCCOC(=O)CC[N+]2(C)CCc3cc(OC)c(OC)cc3C2Cc2ccc(OC)c(OC)c2)cc1OC` (stereo not drawn), for which the viability (% of control) was 100% [at 5.15 µM] (inactive).

Regarding `CN(C)CC=CC(=O)Nc1cc2c(Nc3ccc(F)c(Cl)c3)ncnc2cc1O[C@H]1CCOC1`, the Potency is 1.32 µM (active).

Take `CC(C)c1cc(C(=O)N2Cc3ccc(CN4CCN(C)CC4)cc3C2)c(O)cc1O`: the Potency was 0.166 µM (active).

As for `Clc1cccc(-c2nnnn2Cc2cccnc2)c1Cl`, the Potency is 16.6 µM (active).

In the case of `N#CCNC(=O)c1ccc(-c2ccnc(Nc3ccc(N4CCOCC4)cc3)n2)cc1`, the Potency was 9.35 µM (active).

With `Nc1ncnc2c1c(-c1cnc3[nH]ccc3c1)nn2C1CCCC1`, the Potency was 0.209 µM (active).

Turning to `NC1(Cc2ccc(Cl)cc2)CCN(c2ncnc3[nH]ccc23)CC1`, the Potency was 1.87 µM (active).

For `Nc1cc(C(F)(F)F)c(-c2cc(N3CCOCC3)nc(N3CCOCC3)n2)cn1`, the Potency is 0.743 µM (active).

As for `COc1cccc2c(NCc3ccccc3)nc(-n3c(N)nc4ccccc43)nc12`, the Potency was 2.64 µM (active).
